# Laboratory results reported in publication PMC4336329 (PLoS ONE, 2015).
# Screen size: about 310,000 compounds; about 14,000 (4.5%) showed an effect of 50% or more. The effect is printed as a negative number. Many of the other results were omitted from the sample, so strong results are more common in it than they were.
# Target: human ether-à-go-go-related gene (hERG) potassium channel (human, UniProt Q12809)
# Experiment: primary screen, population patch clamp on CHO cells stably expressing hERG; higher = less effect of the substance
# 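Further: peak tail current of the secondary pulse compared with the same well before compound.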
# Chain of human ether-à-go-go-related gene (hERG) potassium channel (Q12809 whole entry, looked up): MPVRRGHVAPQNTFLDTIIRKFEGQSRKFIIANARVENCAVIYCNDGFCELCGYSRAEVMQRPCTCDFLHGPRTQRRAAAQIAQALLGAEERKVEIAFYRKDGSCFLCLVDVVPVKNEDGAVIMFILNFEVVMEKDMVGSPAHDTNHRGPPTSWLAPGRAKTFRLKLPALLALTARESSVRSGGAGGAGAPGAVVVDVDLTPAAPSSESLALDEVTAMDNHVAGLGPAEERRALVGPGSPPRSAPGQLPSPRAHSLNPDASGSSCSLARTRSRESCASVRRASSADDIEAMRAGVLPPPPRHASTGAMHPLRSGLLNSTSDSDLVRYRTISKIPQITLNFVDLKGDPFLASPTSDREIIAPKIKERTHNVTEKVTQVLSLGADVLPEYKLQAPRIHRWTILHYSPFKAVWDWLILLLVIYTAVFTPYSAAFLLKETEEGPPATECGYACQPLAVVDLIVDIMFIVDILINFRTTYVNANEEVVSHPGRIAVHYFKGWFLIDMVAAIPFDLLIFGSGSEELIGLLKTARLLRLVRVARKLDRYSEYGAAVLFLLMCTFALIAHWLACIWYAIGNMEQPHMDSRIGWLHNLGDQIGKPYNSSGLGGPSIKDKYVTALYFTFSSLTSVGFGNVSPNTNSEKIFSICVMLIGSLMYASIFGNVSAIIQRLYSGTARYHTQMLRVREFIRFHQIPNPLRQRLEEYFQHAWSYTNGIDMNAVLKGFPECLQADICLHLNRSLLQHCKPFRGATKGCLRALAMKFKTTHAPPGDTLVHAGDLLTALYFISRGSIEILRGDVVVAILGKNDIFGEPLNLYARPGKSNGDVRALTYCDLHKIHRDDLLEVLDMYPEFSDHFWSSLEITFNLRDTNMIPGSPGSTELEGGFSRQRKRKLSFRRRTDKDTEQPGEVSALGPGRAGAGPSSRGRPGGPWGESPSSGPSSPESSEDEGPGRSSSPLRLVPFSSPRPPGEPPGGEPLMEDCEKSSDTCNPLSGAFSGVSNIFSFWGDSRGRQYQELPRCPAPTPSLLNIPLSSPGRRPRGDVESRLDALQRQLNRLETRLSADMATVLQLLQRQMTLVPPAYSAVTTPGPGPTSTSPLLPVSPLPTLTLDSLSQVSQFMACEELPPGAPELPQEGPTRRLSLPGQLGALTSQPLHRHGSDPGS
row,SMILES,"hERG current change (%, negative = inhibition) at 10uM"
1,Cc1ccc(C(=O)NCCN2CCCC2)cc1.Cl,-5.44%
2,COC(=O)C1=C(c2ccc(OC(F)(F)F)cc2)C[C@@H]2CC[C@H]1N2C(=O)N1CCCCC1,-56.3%
3,CCN(CC)C(=O)c1cc2c(=O)n3cccc(C)c3nc2s1,15.5%
4,O=C(c1ccco1)N1CCN(c2nc(-c3ccc(F)cc3)cs2)CC1,-34.9%
5,CCOc1ccc(Nc2nc(N3CCOCC3)nc(N3CCOCC3)n2)cc1,-17.9%
6,Cn1c(Cc2ccccc2)nnc1SCC(=O)N1CCN(c2ccccc2)CC1,-14.5%
7,COc1ccc2c(C)c(CC(=O)N3C[C@H]4C[C@@H](C3)c3cccc(=O)n3C4)c(=O)oc2c1C,-3.48%
8,COc1ccc2c(c1)c(=O)c(C(=O)c1ccc(Cl)cc1)cn2CC(=O)Nc1ccc(F)cc1,12.4%
9,CC(Oc1ccc2c3c(c(=O)oc2c1)CCCC3)C(=O)NCc1ccncc1 (stereo not shown),4.36%
10,CCNC(=S)N1CCCC(c2nc3ccc(C)cc3[nH]2)C1 (stereo not shown),-2.45%
11,Cc1cc(NCCO)c2ccccc2n1.Cl,6.81%
12,c1ccc(CCNc2nc(-c3ccncc3)nc3ccccc23)cc1,3.71%
13,CCCCOc1ccc(C(=O)N/C(=C/C=C/c2ccccc2)C(=O)NCCO)cc1,-9.18%
14,CCn1c(-c2ccc([N+](=O)[O-])cc2)n[nH]c1=S,9.07%
15,CC1(C)NC(=O)N(CCCCOc2cccc(C(F)(F)F)c2)C1=O,-6.92%
16,Cn1c(=O)n(CC(=O)N2CCOCC2)c2ccccc21,3.76%
17,CCCCN1C(N)=NC[C@@H]1c1ccccc1,-2.61%
18,COc1ccc(CNC(=O)C(C)n2ccc3cc(S(=O)(=O)N4CCCCCC4)ccc32)cc1 (stereo not shown),1.82%
19,COC(=O)c1cc(CSc2nnc(NC3CCCCC3)s2)oc1C,-10.1%
20,Cc1ccn2cc(-c3cccc(NC(=O)c4cccs4)c3)nc2c1,-48.7%
21,COc1cc(COCC(O)CN2CCc3ccccc3C2)cc(OC)c1OC.Cl (stereo not shown),-21.7%
22,Cc1nc2cc(C(F)(F)F)ccc2n1C1CCN(Cc2nnnn2CCc2ccccc2)CC1,-68.4%

row,SMILES,"hERG current change (%, negative = inhibition) at 10uM"
1,O=C(CN1CCN(C/C=C/c2ccccc2)CC1)NCc1ccc(Cl)cc1,-78%
2,CCOC(=O)N1CCN(c2ccnc3cc(Cl)ccc23)CC1,-66%
3,COc1ccc(Cl)cc1C(=O)NNC(=O)CSc1nnnn1C,9.95%
4,O=C(CN1C(=O)c2ccccc2C1=O)Nc1cc(C(=O)O)cc(C(=O)O)c1,7.72%
5,CC1=CC=CC2=N/C(=N\S(=O)(=O)c3ccc(F)cc3F)c3ccccc3CN12,-20.3%
6,O=C(Cc1ccccn1)c1ccc(O)cc1O,21.5%
7,COC(=O)C1C(=O)C2=C(CC1C)NC(=O)CC2c1ccc(F)cc1 (stereo not shown),18.6%
8,CCOC(=O)C1=C(C)N=C2SCCC(=O)N2C1c1cccs1 (stereo not shown),-10.2%
9,CCCC(=O)N(CCc1ccc(OC)cc1)Cc1nc2ccccc2c(=O)[nH]1,-8.61%
10,CCOC(=O)C1(CCc2ccccc2)CCN(Cc2nccn2CC)CC1,-66.2%
11,O=C(CNC(=O)c1ccccc1)OCCCOC(=O)CNC(=O)c1ccccc1,11.8%
12,O=C(CN1CCCC1)N1CCCc2ccccc21.O=C(O)C(=O)O,13.8%
13,CCN(CC)CCCNC(=O)c1cc(-c2cccc(Cl)c2)on1,-60.7%
14,Cc1nc2oc3c(NCC4CCCO4)ncnc3c2c2c1COC(C)(C)C2 (stereo not shown),-16.6%
15,COc1ccccc1Nc1nc(N)nc(CN2CCCCCC2)n1,-57.7%
16,Cc1ccc(CN2CCN(CC(=O)N/N=C/c3c[nH]c4ccccc34)CC2)cc1,-36.3%
17,CC(C)[C@H](N)c1nnc(SCC(=O)c2ccc(Cl)cc2)o1.Cl,-14.2%
18,Cn1nc(C(=O)NCC2CCCO2)c2ccccc2c1=O (stereo not shown),-3%
19,O=C(c1ccc(Cl)c(Cl)c1)N1CCC(=O)N(C(CO)Cc2ccccc2)CC1 (stereo not shown),5.42%
20,COc1ccc(CC(C)N2CCN(c3ccccc3)CC2)cc1OC (stereo not shown),-64%
21,Cc1oc2cc(Br)c(O)c(Br)c2c1-c1ccccc1,-13.5%
22,COc1ccc(OC)c(CNCc2ccc3c(c2)OCO3)c1.O=C(O)C(=O)O,-4.43%

row,SMILES,"hERG current change (%, negative = inhibition) at 10uM"
1,CC(C)Cc1ccc(C(=O)Nc2ccc(Cc3ccncc3)cc2)o1,-57.6%
2,C=CCn1c(SCC(=O)N2CCCCCC2)nc2ccccc2c1=O,-59.2%
3,COc1cccc(NS(=O)(=O)c2ccc3c(c2)n(C)c(=O)c(=O)n3C)c1,-6.59%
4,CCCC1=Nc2cc(C(=O)NCCN3CCOCC3)ccc2Sc2ccc(C)cc21,-34.3%
5,Cc1oc(-c2ccccc2)nc1CC(=O)O,8.97%
6,COc1cc(/C=N/NC(=O)c2cccc(NC(=O)c3ccccc3Cl)c2)ccc1O,-55.6%
7,CCCCCn1c(=O)[nH]c2cc(C(=O)N3CCN(C(=O)OCC)CC3)ccc2c1=O,-9.61%
8,O=C(Nc1ccccc1N1CCCC1)c1ccc(N2CCCC2=O)cc1,-22.1%
9,CCn1cc(CN2CCC(C(=O)Nc3cccc(-c4cccc(Cl)c4)c3)CC2)cn1,-67.9%
10,CCC1C(=O)NCCN1C(=O)c1cccc(OC2CCN(S(=O)(=O)N(C)C)CC2)c1 (stereo not shown),14%
11,O=C(NC(=S)N1CCN(c2ccc([N+](=O)[O-])cc2)CC1)c1ccccc1Cl,-39.8%
12,CCOC(=O)N1CCN(C(=O)c2ccc3nc(N4CCCCC4)sc3c2)CC1,-15.7%
13,COc1cccc(C(=O)Nc2cccc(NC(=O)c3ccccc3Cl)c2)c1,-52%
14,CN1C(C(=O)NCc2cccc(Br)c2)CC2Cn3c(nc4cc5ccccc5cc43)C21 (stereo not shown),-62%
15,Cc1c(NN=C(C#N)C#N)c(=O)n(-c2ccccc2)n1C,13.5%
16,Cc1noc(C)c1C(=O)Nc1ccccc1C(=O)NCCc1ccccc1,8.93%
17,COc1ccccc1C1CC(c2cccc(NS(C)(=O)=O)c2)=NN1S(=O)(=O)c1ccccc1 (stereo not shown),3.08%
18,Cc1cccc(CN(C)CCc2ccccn2)c1,-15.3%
19,Cc1ccc(C2CC(=O)C=C(NCc3ccccc3)C2)cc1 (stereo not shown),-38.8%
20,S=C(NCc1ccco1)N1CCN(Cc2ccco2)CC1,1.76%
21,Cc1ccc(/C=C2\C(=O)Nc3ccccc32)o1,5.04%
22,COc1ccccc1C(=O)NCC(=O)Nc1cccnc1,20.5%

row,SMILES,"hERG current change (%, negative = inhibition) at 10uM"
1,COCCn1cc(C(=O)NCc2ccco2)c2c3ccccc3n(C)c2c1=O,-20.6%
2,COc1ccc(CN(C)Cc2nc(Cc3ccccc3Cl)no2)cc1OC,-10.9%
3,CCCCCCSc1cc(-c2nc3cnccn3c2NCc2ccccc2)ccc1OC.O=C(O)C(F)(F)F,0.374%
4,CCOc1ccc2nc(N3CCC(C(=O)N4CCC5(CC4)OCCO5)CC3)sc2c1,-8.46%
5,O=C(O)/C=C/C(=O)NC1CC1,41.9%
6,Cc1ccc(C(=O)N/C(=C/C=C/c2ccccc2)C(=O)NCc2ccco2)cc1,-28.9%
7,CC(=O)c1ccc(NC(=O)COc2ccccc2C(=O)Nc2ccccc2)cc1,9.66%
8,CC1CCCC(NC(=O)COC(=O)Cc2c[nH]c3ccccc23)C1C (stereo not shown),-14%
9,O=C(c1ccc(Cl)cc1)C1CCCN(Cc2ccc3c(c2)OCCO3)C1 (stereo not shown),-73.5%
10,CCc1ccc(O)c(CNCCNCc2cc(CC)ccc2O)c1,-55.2%
11,CCOC(=O)c1cnc(-c2ccccc2)nc1Oc1ccc(OC)cc1,14.2%
12,COc1ccccc1C(=O)Nc1ccccc1N1CCCCC1,-22.4%
13,CC(=O)Nc1ccc(OCCC[n+]2ccccc2)cc1.[Cl-],40.4%
14,Cc1nn(-c2ccccc2)c(Oc2ccccc2)c1C=O,-6.92%
15,Cc1ccc(NC(=O)CSCC(=O)Nc2ccccc2N2CCCC2)cc1,-13.6%
16,Cc1cc(C)cc(NC(=O)N2CCC(NC(=O)c3ccccc3C)CC2)c1,5.74%
17,CCCC1Cc2c(sc(N)c2C#N)CO1 (stereo not shown),2.5%
18,CCC(=O)N1CCN(c2ccc(NC(=O)c3cccs3)cc2)CC1,-0.84%
19,CC(C)c1ccc(NC(=S)NC2CCN(Cc3ccccc3)CC2)cc1,-17.4%
